# Source: PubChem BioAssay
# Sampled rows, rich in hits. Any-hit rate of the full collection: about 1.1%.
# MOR-DOR ag: OPRM1-OPRD1 heterodimerization agonism. P35372+P41143. cells, luminescence. activation, % at 9.3 µM. 0.3% of 340,000 active; in the data active means activation above about 18%;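 further: 0% = vehicle-treated cells and 100% = reference agonist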
# Target sequence (P35372 whole entry, looked up): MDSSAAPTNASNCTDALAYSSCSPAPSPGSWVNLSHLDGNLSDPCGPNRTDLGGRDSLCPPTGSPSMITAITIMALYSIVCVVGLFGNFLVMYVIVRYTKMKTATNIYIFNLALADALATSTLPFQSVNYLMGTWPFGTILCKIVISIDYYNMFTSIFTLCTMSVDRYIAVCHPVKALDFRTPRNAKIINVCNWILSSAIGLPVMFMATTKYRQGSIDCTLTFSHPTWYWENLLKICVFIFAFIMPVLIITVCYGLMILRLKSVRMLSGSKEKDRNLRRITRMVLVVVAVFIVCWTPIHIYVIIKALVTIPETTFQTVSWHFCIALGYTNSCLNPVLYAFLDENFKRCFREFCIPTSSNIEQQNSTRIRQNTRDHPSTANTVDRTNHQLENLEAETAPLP
# Target sequence (P41143 whole entry, looked up): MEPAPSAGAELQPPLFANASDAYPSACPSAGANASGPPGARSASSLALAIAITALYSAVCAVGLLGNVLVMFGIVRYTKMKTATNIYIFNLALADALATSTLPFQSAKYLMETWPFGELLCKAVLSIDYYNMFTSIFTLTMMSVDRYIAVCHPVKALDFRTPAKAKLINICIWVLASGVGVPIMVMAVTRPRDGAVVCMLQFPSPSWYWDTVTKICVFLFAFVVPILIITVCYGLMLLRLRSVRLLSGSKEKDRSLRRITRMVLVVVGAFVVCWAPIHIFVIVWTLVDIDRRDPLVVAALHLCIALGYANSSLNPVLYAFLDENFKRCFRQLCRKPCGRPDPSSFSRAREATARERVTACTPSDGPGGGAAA
# HTR5A ag: HTR5A agonism, opioid heterodimer counter-screen; P47898; HTR5A agonist assay, luminescence, cell-based; activation, % at 9.3 µM; 0.61% of 340,000 active; AID 504692; in the data active means activation mostly above about 9.5%, no sharp cut-off; inactive means mostly below about 7.6%;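 further: 0% = cells with vehicle only and 100% = reference agonist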
# HTR5A inv ag: counter-screen for OPRM1-OPRD1 inverse agonists: human HTR5A inverse agonism. P47898. HTR5A cell line, luminescence. inhibition, % at 9.3 µM. 0.083% of 340,000 active; in the data active means inhibition mostly above about 23%, no sharp cut-off; inactive means mostly below about 18%;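 further: 0% = cells with DMSO and 100% = no-cell wells with DMSO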
# MOR-DOR inv ag-1: inverse agonists of human mu-delta opioid receptor heterodimerization. cell-based MOR-DOR heterodimer luminescence, inverse agonism. 0.21% of 340,000 active. inhibition, % at 9.3 µM. P35372+P41143; in the data active means inhibition above about 22%, passing the limit was not always enough;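 further: 0% = cells with DMSO and 100% = wells without cells with DMSO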
# MOR-DOR inv ag-2: opioid heterodimer inverse agonism, HTR5A counter-screen; shares compounds with HTR5A inv ag; U2OS counter-screen cells, complementation luminescence; inhibition, % at 9.3 µM; 190 tested, under 10 active; AID 504912;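 further: 0% = cells with DMSO and 100% = wells without cells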
# HTR5A inv confrm: confirmation of human HTR5A inverse agonists | 190 tested, under 10 active | HTR5A-expressing cells, inverse agonism, luminescence | shares compounds with HTR5A inv ag | inhibition, % at 9.3 µM;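 further: 0% = cells with DMSO and 100% = no cells with DMSO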
# Active calls of the source: *; i = inactive; / = no result given. Unless noted, how the calls were made is not given here.
SMILES,MOR-DOR ag,HTR5A ag,HTR5A inv ag,MOR-DOR inv ag-1,MOR-DOR inv ag-2,HTR5A inv confrm
CCOc1ccc(S(=O)(=O)NCCC(=O)N(C)Cc2ccc(C)o2)cc1,0,-10,-1,0,/,/
c1ccc(CN2CCN(c3ncnc4c3[nH]c3ccccc34)CC2)cc1,5,1,15,-30,/,/
CC(Sc1ncccn1)C(=O)NC1CCCC1 (configuration not stated),-4,9,37*,15,-12,-87
COc1cc2nc(C3CCC3)nc(N3CCN(c4ccccn4)CC3)c2cc1OC,-1,1,52*,8,-23,-2
CCC(C)NS(=O)(=O)c1ccc(OCC(=O)NCc2ccc(OC)cc2)cc1 (configuration not stated),-1,-3,-26,3,/,/
Cc1ccc(/C=C/c2nnc(-c3ccc(C)cc3)o2)cc1,2,-18,42*,-13,-42,-199
COc1ccc(NS(=O)(=O)c2ccc(F)c(Cl)c2)cn1,1,-3,-5,-4,/,/
COc1ccc(CN2C(=O)C(Cc3ccccc3)Nc3ncnc(N4CCN(c5ccccc5)CC4)c32)cc1 (configuration not stated),-9,-15,44*,41,21,55*
CSc1ncccc1C(=O)OCC(=O)Nc1cccc(S(=O)(=O)N2CCOCC2)c1,-3,3,-11,18,/,/
COC(=O)c1cc(S(=O)(=O)NCC2CCN(CCc3cccs3)CC2)cn1C,-1,0,41*,6,-21,-2
Cn1c(N=Nc2ccc(N3CCOCC3)cc2)[n+](C)c2ccccc21,-3,-14,37*,14,-76,-36
O=C(Nc1ccc(S(=O)(=O)N2CCOCC2)cc1)c1ccc(Cl)c([N+](=O)[O-])c1,6,-2,8,-31,/,/
O=C1/C(=C\c2ccc(O)c(O)c2)N=C2CCCCCN12,0,-9,27*,2,-14,10
Cc1noc(/C=C/c2ccco2)c1S(=O)(=O)N1CCC(C(=O)NCc2ccco2)CC1,-3,-10,27*,13,-9,-8
O=c1[nH]n2c(=O)c3c([nH]c2c1N=Nc1cccc(Cl)c1)CCCC3,-5,-4,42*,27,i,-1
Cn1c(CNC(=O)c2ccco2)nnc1SCC(=O)Nc1ccc(Cl)cc1,0,-1,3,-1,/,/
CCOc1ccc(CCN2C(=S)N([C@@H](CC(C)C)CN3CCCC3CN3C(=S)NC[C@@H]3CC(C)C)C[C@@H]2CC(C)C)cc1 (some centres not stated),-3,3,-13,13,/,/
COc1ccccc1Oc1ccc2c(c1)C(=O)N(CC1CCCO1)C2=O (configuration not stated),-2,1,16,9,/,/
COc1ccc(/C=C/C(=O)NC(=S)NNC(=O)c2cccs2)cc1,-4,-7,42*,23,4,-18
CC1(C#CC[N+]2(C)CCCCC2)CCC2C(O1)c1ccccc1OC2(C)C (configuration not stated),0,0,-12,-1,/,/
CCOC(=O)N1CCC(NC(=O)CCS(=O)(=O)c2ccc3c(c2)CCN3C(C)=O)CC1,0,0,-14,-1,/,/
COc1ccc(OC)c(S(=O)(=O)Nc2ccccc2C(=O)N2CCCCC2)c1,0,-1,45*,0,-4,-5
NC(=O)c1ccc(NC(=O)CN2CCOCC2)cc1,-1,-9,34*,6,43*,22
CCOc1ccccc1C1c2[nH]c3ccccc3c2C[C@H]2C(=O)N(C3CCN(Cc4ccccc4)CC3)CC(=O)N12 (some centres not stated),-1,0,1,5,/,/
COc1ccc(C)cc1NC(=O)C1CCN(S(C)(=O)=O)CC1,-1,-6,23,3,/,/
SMILES,MOR-DOR ag,HTR5A ag,HTR5A inv ag,MOR-DOR inv ag-1,MOR-DOR inv ag-2,HTR5A inv confrm
CC(Sc1nc(N)cc(=O)[nH]1)C(=O)NC1CCCCC1 (configuration not stated),0,-3,4,0,/,/
CC(C)(C)OC(=O)NCCc1nnc(SCC(N)=O)o1,-3,-5,49*,14,-18,4
CCOCC(=O)Nc1nc2ccc(OCC)cc2s1,-3,-2,-1,16,/,/
COc1ccc(CCNC(=O)c2c(O)c3ccccc3[nH]c2=O)cc1,-3,-6,21,13,/,/
Cc1cccc(NC(=O)CNC(=O)c2cccs2)n1,-1,-11,31*,3,-454,0
O=C(Nc1cccc(C(=O)N2CCOCC2)c1)C1CC1,-4,4,-14,20,/,/
O=Nc1c2cc3ccccc3[nH]c-2c2ccccc12,5,8,-30,-26,/,/
